Results on 15 molecules are retold here after PubChem BioAssay.

For part of these data: Results with a measured potency or affinity are listed apart. Calls of active or inactive are those of the source.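 Rule for the calls, unless noted: active = primary screen activator hit with a dose response curve and TRPC4 channel activation at any tested dose; inactive = no activation, no dose response, or not a primary hit.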

Test [1] deals with TRPC4 beta (transient receptor potential cation channel C4), mouse. Kind of test: activators of mouse TRPC4 channel, confirmation, cell-based, Fluo4 calcium, HEK293 TRPC4beta/mu-opioid, duplicates, 10 µM (AID 2426;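 active = fluorescence ratio normalized to control raised more than 50% in primary screen plus both repeat runs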). The following applies: Fluo4 calcium fluorescence, at 10 µM; hits give high values.
Test [2] has as its system transient receptor potential cation channel C4 beta (TRPC4), mouse. Kind of test: activators of mouse TRPC4 channel, confirmation, cell-based, second round, Fluo4, HEK293 TRPC4beta/mu-opioid, 1 µM (AID 2461;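 active = primary screen active and over 50% activation in each of two duplicate runs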). The following applies: Fluo4 calcium fluorescence, at 1 µM; hits give high values.
The subject of test [3] is TRPC4 (transient receptor potential cation channel C4 beta), mouse. The experiment in a line: positive allosteric modulators of mouse TRPC4, confirmation, cell-based, second round, Fluo-4, HEK293 TRPC4beta/mu-opioid, 1 µM (AID 2554;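 active = primary screen hit whose fluorescence ratio, in both repeats, exceeds the weak agonist control mean by 3 SD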). The following applies: DAMGO EC20, Fluo-4 calcium flux, at 1 µM; hits give high values.
In test [4] the test system is TRPC4 beta (transient receptor potential cation channel C4), mouse. The experiment in a line: positive allosteric modulators of mouse TRPC4, confirmation, cell-based, Fluo-4, HEK293 TRPC4beta/mu-opioid (AID 2555;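 active = primary screen hit whose calcium fluorescence ratio, in both repeats, exceeds the weak agonist control mean by 3 SD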). The following applies: DAMGO EC20, Fluo-4 calcium flux, at 10 µM; hits give high values.
Test [5] concerns the target Short transient receptor potential channel 4 (Mus musculus) (UniProt Q9QUQ5). The experiment in a line: inhibitors of mouse TRPC4 channel, confirmation, cell-based, Fluo4, HEK293 TRPC4beta/mu-opioid (AID 2636;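 active = calcium signal cut by more than 3 SD below the full-agonist control yet still positive, in both repeats and the earlier primary screen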). The following applies: DAMGO, Fluo4 calcium flux, at 10 µM; hits give high values.
Test [6] has the same target. The experiment in a line: inhibitors of mouse TRPC4 channel, confirmation, cell-based, second round, Fluo4, HEK293 TRPC4beta/mu-opioid, 1 µM (AID 2637;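 active = calcium signal ratio cut to more than 3 SD under the fully stimulated control mean yet still positive, in both repeats and the primary screen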). Conditions: Fluo4 calcium flux, DAMGO, at 1 µM; hits give high values.
The target is the same in test [7]. The experiment in a line: mouse TRPC4 channel activators, dose response, cell-based, HEK293 TRPC4/mu-opioid, Fluo-4 calcium (AID 434937).
Test [8] shares this target. Kind of test: TRPC4 positive allosteric modulators, dose response, cell-based, HEK293 TRPC4/mu-opioid, Fluo-4 calcium, EC20 DAMGO (AID 434941;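 active = earlier screen potentiator hit that boosts the TRPC4 ion channel at some dose, with a dose response; inactive = no potentiation, no dose response, or not a prior hit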;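 note: calcium entry triggered by an EC20 dose of DAMGO at the co-expressed mu-opioid receptor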).
The target is the same in test [9]. The experiment in a line: mouse TRPC4 channel inhibitors, dose response, cell-based, HEK293 TRPC4/mu-opioid, Fluo-4 calcium (AID 434942;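 active = primary screen inhibitor hit that blocks the TRPC4 channel at some tested dose, yielding a dose curve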).
The target of test [10] is Short transient receptor potential channel 6 (Mus musculus) (UniProt Q61143). Kind of test: inhibition of mouse TRPC6 channel, confirmation, selectivity assay for TRPC4 inhibitor project, cell-based, HEK293, membrane potential dye, duplicate (AID 434948;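 active = active in primary screen and both duplicates, each dropping signal beyond three positive-control SD with fluorescence still positive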). Conditions: HEK293 TRPC6, membrane potential dye fluorescence, at 10 µM, stimulated with maximal-effect acetylcholine; hits give high values.

The target is the same in test [11]. The experiment in a line: activation of mouse TRPC6 channel, confirmation, selectivity assay for TRPC4 activator project, cell-based, HEK293, membrane potential dye, duplicate (AID 434950;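 active = membrane potential signal rise above negative control mean plus 3 SD in both duplicates, also active in the earlier TRPC4 screen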;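 for activation: 0% = buffer only wells and 100% = acetylcholine maximal-effect wells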). Conditions: HEK293 TRPC6, membrane potential fluorescence, at 10 µM; hits give high values.
For test [12] the target is unchanged. Kind of test: TRPC6 potentiation by TRPC4 potentiator hits, confirmation, selectivity assay for TRPC4 potentiator project, HEK293 cells, membrane potential dye, duplicate (AID 434952;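 active = compound raising the membrane signal above positive-control mean plus 3 SD in both repeats, and a primary screen hit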). The following applies: HEK293 TRPC6, membrane potential dye fluorescence, at 10 µM, maximal acetylcholine added after compound; hits give high values.
For test [13], the target named is Short transient receptor potential channel 4 (Mus musculus) (UniProt Q9QUQ5). Kind of test: calcium flux activators in TRPC4/5HT1a cells, counter-screen for TRPC4 activator project, cell-based, second counter screen, HEK293 TRPC4/5HT1a, Fluo-4 (AID 434977;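 active = calcium signal rise above buffer-control mean plus 5 SD in both duplicates, and also a hit in the primary screen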;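 for activation: plate controls were assay buffer for no effect and maximal serotonin response for full effect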). The following applies: Fluo-4 calcium flux, at 10 µM; hits give high values.
The nature of test [14]: calcium flux inhibitors in TRPC4/5HT1a cells, confirmation, counter-screen for TRPC4 inhibitor project, cell-based, second counter screen, HEK293 TRPC4/5HT1a, Fluo-4 (AID 434978;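 active = primary screen active whose calcium signal fell more than 3 SD beyond the full-serotonin control mean in both duplicate plates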;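 for outcome: serotonin given first at submaximal then at maximal dose after compound preincubation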). The following applies: Fluo-4 calcium flux, at 10 µM, serotonin added to trigger calcium flux; hits give high values.
The subject of test [15] is TRPC4 (mouse), co-expressed with 5HT1a in HEK293. The experiment in a line: calcium flux potentiators in TRPC4/5HT1a cells, confirmation, counter-screen for TRPC4 potentiator project, cell-based, second counter screen, HEK293 TRPC4/5HT1a, Fluo-4 (AID 434979;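 active = signal rise over 3 SD above mean of control wells given weak agonist, in both repeats and first screen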). Conditions: Fluo-4 calcium flux, at 10 µM, serotonin added at its EC20 dose; hits give high values.
Test [16] in a line: calcium flux activation in mu-opioid HEK293 cells, confirmation, counter-screen for TRPC4 activator project, cell-based, HEK293 mu-opioid receptor line (AID 449723;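 active = hit in primary screen, with calcium signal over 5 SD above buffer well mean in both duplicates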;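 note: counter screen cells carry the mu-opioid receptor alone and lack TRPC4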). Conditions: Fluo-4 calcium fluorescence, at 10 µM; hits give high values.
Test [17] in a line: calcium flux enhancement in mu-opioid HEK293 cells, confirmation, counter-screen for TRPC4 allosteric potentiator project, cell-based, HEK293 mu-opioid receptor line (AID 449724;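 active = calcium signal rise more than 3 SD above the low-dose agonist control mean, in both duplicate plates and the primary screen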;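 note: HEK293 cells carrying mu-opioid receptor only with no TRPC4 channel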). The following applies: Fluo-4 calcium flux, at 10 µM, compound added before EC20 DAMGO stimulus; hits give high values.

Sequence of Short transient receptor potential channel 4 (Mus musculus) (Q9QUQ5 whole entry, looked up): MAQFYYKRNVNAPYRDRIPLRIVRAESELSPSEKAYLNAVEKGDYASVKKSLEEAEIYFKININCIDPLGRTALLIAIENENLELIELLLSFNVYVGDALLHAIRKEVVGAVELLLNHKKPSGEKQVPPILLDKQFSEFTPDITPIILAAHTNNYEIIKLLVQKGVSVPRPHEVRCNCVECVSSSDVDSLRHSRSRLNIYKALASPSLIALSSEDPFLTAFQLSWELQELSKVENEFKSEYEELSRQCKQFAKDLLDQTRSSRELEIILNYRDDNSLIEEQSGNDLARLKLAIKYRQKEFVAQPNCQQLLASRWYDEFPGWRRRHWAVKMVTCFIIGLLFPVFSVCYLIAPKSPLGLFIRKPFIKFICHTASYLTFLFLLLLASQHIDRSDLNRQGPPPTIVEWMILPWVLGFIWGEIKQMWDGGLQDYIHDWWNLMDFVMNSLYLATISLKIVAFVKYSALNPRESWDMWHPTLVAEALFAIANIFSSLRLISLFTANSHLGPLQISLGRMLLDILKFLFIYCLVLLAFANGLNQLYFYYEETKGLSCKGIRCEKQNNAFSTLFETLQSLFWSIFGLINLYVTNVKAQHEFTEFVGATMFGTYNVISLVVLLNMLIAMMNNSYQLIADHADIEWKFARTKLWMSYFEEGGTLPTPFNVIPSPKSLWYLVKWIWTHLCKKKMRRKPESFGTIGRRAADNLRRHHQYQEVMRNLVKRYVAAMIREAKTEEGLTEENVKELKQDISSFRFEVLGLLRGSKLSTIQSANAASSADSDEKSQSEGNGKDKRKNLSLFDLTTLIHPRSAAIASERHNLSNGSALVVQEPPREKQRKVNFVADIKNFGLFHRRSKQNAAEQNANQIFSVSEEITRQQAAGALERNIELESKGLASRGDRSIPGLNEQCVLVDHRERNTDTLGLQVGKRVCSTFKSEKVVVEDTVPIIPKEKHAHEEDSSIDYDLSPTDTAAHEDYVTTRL
Sequence of Short transient receptor potential channel 6 (Mus musculus) (Q61143 whole entry, looked up): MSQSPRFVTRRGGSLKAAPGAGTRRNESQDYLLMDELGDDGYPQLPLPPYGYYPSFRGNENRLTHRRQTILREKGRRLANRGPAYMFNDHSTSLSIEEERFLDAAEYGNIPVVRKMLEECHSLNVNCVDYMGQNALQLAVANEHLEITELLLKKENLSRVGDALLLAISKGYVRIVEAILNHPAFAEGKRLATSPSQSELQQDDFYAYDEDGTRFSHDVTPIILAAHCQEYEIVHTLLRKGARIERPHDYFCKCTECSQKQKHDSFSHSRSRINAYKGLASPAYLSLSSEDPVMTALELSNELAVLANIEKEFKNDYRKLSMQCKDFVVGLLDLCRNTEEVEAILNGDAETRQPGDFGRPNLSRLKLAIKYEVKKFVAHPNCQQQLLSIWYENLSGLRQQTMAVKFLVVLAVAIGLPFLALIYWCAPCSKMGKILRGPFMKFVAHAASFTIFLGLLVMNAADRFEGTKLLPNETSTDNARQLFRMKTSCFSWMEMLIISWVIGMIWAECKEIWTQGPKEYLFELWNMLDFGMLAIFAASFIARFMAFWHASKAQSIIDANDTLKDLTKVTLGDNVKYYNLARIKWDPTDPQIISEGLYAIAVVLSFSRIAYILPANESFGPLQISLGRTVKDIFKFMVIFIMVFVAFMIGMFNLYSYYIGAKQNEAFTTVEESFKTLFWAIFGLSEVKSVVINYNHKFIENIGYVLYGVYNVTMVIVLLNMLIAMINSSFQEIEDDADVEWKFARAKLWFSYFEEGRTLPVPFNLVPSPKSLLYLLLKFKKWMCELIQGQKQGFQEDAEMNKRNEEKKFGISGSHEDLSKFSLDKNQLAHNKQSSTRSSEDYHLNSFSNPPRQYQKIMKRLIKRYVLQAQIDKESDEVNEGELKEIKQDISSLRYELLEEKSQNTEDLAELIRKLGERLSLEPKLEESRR

In the case of `CSc1ccc(CN(C)C(C)C(=O)NCc2ccccc2)cc1` (stereo not given), the outcome in test [1], in [2], in test [3], in [4], in test [5] and in test [6] was inactive. Also, the outcome in test [7], in test [8], in test [9], in test [10], in test [11] and in test [12] was inactive. The result in [13], in test [14], in [15], in test [16] and in test [17] was inactive.

Regarding `CC1CCc2c(C(=O)N3CCN(S(=O)(=O)c4cccs4)CC3)csc2C1` (stereo not given), the outcome in test [1], in test [2], in test [3], in [5], in [6] and in [7] was inactive. The result in [8], in [9], in test [10], in test [11], in test [12] and in [13] was inactive. Moreover, the outcome in [14], in [15], in test [16] and in test [17] was inactive. Moreover, the potentiation in test [4] was 22% (active).

As for `COc1cccc(Oc2cncnc2-c2ccc(OC)cc2O)c1`, the outcome in test [1], in test [2], in [3], in test [4], in test [5] and in test [6] was inactive. For the same molecule, the outcome in test [7], in [8], in test [9], in test [10], in test [11] and in test [12] was inactive. Also, the outcome in test [13], in [14], in test [15], in test [16] and in [17] was inactive.

On to `O=C(C1CCN(S(=O)(=O)c2cccnc2)CC1)N1CCN(c2ccc(Cl)cc2)CC1`, for which the outcome in test [1], in [2], in test [3], in test [4], in test [5] and in test [6] was inactive. For the same molecule, the result in [7], in test [8], in test [9], in [10], in [12] and in test [15] was inactive. Besides, the outcome in [16] and in test [17] was inactive. Moreover, the results for the activation in test [11] and in test [13] were 35.5% (active) and 29.8% (active), respectively. Moreover, the inhibition in test [14] is 42.4% (active).

Take `CCn1c2ccccc2c2cc(NC(=O)CN3CCCC3)ccc21`: the outcome in test [1], in test [2], in [3], in test [5], in test [6] and in test [7] was inactive. The result in test [8], in test [9], in test [10], in test [11], in test [12] and in [13] was inactive. In addition, the outcome in test [14], in [16] and in test [17] was inactive. Besides, the potentiation is 33% (active) in [4] and 11.8% (active) in test [15].

For `Cc1ccc(C)c(N2CCN(CCCNC(=O)CCn3c(=O)c4cccn4c4cccnc43)CC2)c1`, the outcome in test [1], in test [2], in test [3], in test [4], in test [5] and in test [6] was inactive. The result in [7], in [8], in [9], in test [10], in test [11] and in [12] was inactive. Further, the outcome in [13], in [14], in test [15], in [16] and in [17] was inactive.

On to `COc1cc(Cl)c(S(=O)(=O)N2CCN(Cc3ccc4c(c3)OCO4)CC2)cc1Cl`, for which the outcome in [1], in test [2], in [3], in test [5], in test [6] and in test [7] was inactive. Further, the outcome in test [8], in test [9], in test [10], in [11], in test [12] and in test [13] was inactive. Besides, the result in test [14], in test [16] and in test [17] was inactive. Moreover, the potentiation in test [4] was 10% (active); in test [15], 16.8% (active).

Take `Cc1ccc(Cl)cc1N1CCN(Cc2nc3ccsc3c(=O)[nH]2)CC1`: the outcome in test [1], in [2], in test [3], in [5], in [6] and in test [7] was inactive. Moreover, the outcome in test [8], in test [9], in test [10], in test [11], in test [12] and in [13] was inactive. For the same molecule, the outcome in test [14], in [15], in test [16] and in test [17] was inactive. In addition, the potentiation in test [4] was 25% (active).

Take `Cc1ccc(CC(=O)NCC(c2ccco2)N(C)C)cc1C` (stereo not given): the outcome in test [1], in test [2], in test [3], in test [4], in [5] and in test [6] was inactive. In addition, the outcome in test [7], in test [8], in test [9], in test [10], in test [11] and in test [12] was inactive. For the same molecule, the outcome in test [13], in [14], in test [15], in test [16] and in [17] was inactive.

In the case of `CC(=O)N1N=C(c2c(-c3ccccc3)c3cc(C)ccc3[nH]c2=O)CC1c1ccco1` (stereo not given), the result in test [1], in test [2], in [3], in test [5], in test [6] and in [7] was inactive. In addition, the outcome in test [8], in test [9], in test [10], in [11], in test [13] and in test [14] was inactive. Moreover, the result in test [16] and in [17] was inactive. For the same molecule, the potentiation is 10% (active) in test [4] and 15.5% (active) in test [15]. In addition, the potentiation, percent of control in test [12] is 186% (active).

`CCc1nc2ccccc2n1Cc1ccccc1F`: the outcome in test [1], in test [2], in test [3], in test [4], in test [5] and in test [6] was inactive. For the same molecule, the outcome in test [7], in [8], in [9], in test [10], in test [11] and in [12] was inactive. Also, the result in test [13], in [14], in test [15], in test [16] and in [17] was inactive.

Take `Cc1ccc(NC(=O)c2cc(N3C(=O)C=CC3=O)ccc2N2CCOCC2)cc1Cl`: the outcome in [1], in test [2], in [3], in test [4], in test [5] and in test [6] was inactive. Besides, the outcome in test [7], in [8], in test [9], in test [10], in [11] and in test [12] was inactive. The outcome in [13], in test [14], in test [15], in [16] and in test [17] was inactive.

Regarding `O=C(COc1ccccc1-c1ccccc1)NCc1ccco1`, the result in test [1], in [2], in test [3], in test [4], in test [5] and in test [6] was inactive. The result in [7], in test [8], in [9], in test [10], in [11] and in test [12] was inactive. Further, the outcome in test [13], in test [14], in [15], in [16] and in test [17] was inactive.

Consider `O=C(/C=C/c1ccc(Cl)cc1)N(Cc1ccccc1)C1CCS(=O)(=O)C1` (stereo not given), for which the result in [1], in test [2], in test [3], in test [4], in test [5] and in [6] was inactive. The outcome in test [7], in [8], in [9], in test [10], in test [11] and in [12] was inactive. The outcome in test [13], in [14], in [16] and in [17] was inactive. For the same molecule, the potentiation in test [15] is 15.5% (active).

Consider `COC(=O)c1ccc(NC(=O)CCN2CCN(Cc3ccccc3)CC2)cc1`, for which the result in [1], in test [2], in test [4], in test [5], in [6] and in test [7] was inactive. The result in test [8], in test [9], in test [10], in test [11], in test [12] and in test [13] was inactive. Further, the result in [14], in [16] and in [17] was inactive. Besides, the potentiation in test [3] was 25% (active); in test [15] it was 12.9% (active).
